Data published in PubChem BioAssay (NCATS).
Where “and” joins values, the source holds several entries; their conditions need not be identical. Identical values can stand only once. Results filed as inconclusive are left out. Calls of active or inactive are those of the source. Calls come from the whole dose curve. Numbered stars: 1 amine (or outer) side, 2 acyl side, 3 side chain; on linkers, the order of the positions; unused ones are H or OH. Bridge positions count the residues as written; N and C are the ends. Square brackets hold non-standard residues; d marks the D form. Peptide text beside a SMILES is read from it. * marks the point of attachment. X6 = NC1=N[C@@H](O)C[C@H]([C@H](N[*:1])C(=O)[*:2])N1; ΔAla(Z-3-ureido) = NC(=O)N/C=C(\N)C(=O)O; β3hOrn = NCCC[C@H](N)CC(=O)*; Dap = NC[C@H](N)C(=O)O

Tests used:
[1] = Primary qHTS for inhibitors of SARS-S pseudo-typed particle cell entry (AID 1479145); settings: outcome: dose series up to 57.1 µM unless noted; note: nearly all actives have a fitted effect of over 45% in size
[2] = Primary qHTS for Huh7 cytotoxicity: counterscreen for inhibitors of MERS-S pseudotyped particle cell entry (AID 1479147); settings: outcome: dose series up to 57.1 µM unless noted
[3] = Primary qHTS for inhibitors of MERS-S pseudo-typed particle cell entry (AID 1479149); settings: outcome: dose series up to 57.1 µM unless noted; note: nearly all actives have a fitted effect of over 60% in size
[4] = Primary qHTS for Vero E6 cytotoxicity: counterscreen for inhibitors of SARS-S pseudo-typed particle cell entry (AID 1479150); settings: outcome: dose series up to 57.1 µM unless noted
[5] = Cytotoxicity counterscreen for inhibitors of SARS-CoV-2 cell entry (AID 1645845); settings: outcome: dose series up to 57.1 µM unless noted; note: nearly all actives have a fitted effect of over 50% in size
How it was run: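 48 h compound treatment (after 1 h preincubation), HEK293-ACE2 cells, 37 C/5% CO2; ATP luminescence endpoint; normalized to cell wells and media blanks.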

[6] = Primary qHTS to identify inhibitors of SARS-CoV-2 cell entry (AID 1645846); settings: SARS-CoV-2 pseudovirus cell entry assay, luminescence; activity change, negative = inhibition: at 57.1 µM (top of the series) unless noted; note: nearly all actives have a fitted effect of over 45% in size
How it was run: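 Luminescence readout (Bright-Glo luciferase) 48 h after pseudoparticle addition. HEK293-ACE2 cells, 1500/well; compound pre-incubation 1 h; Normalized to spike PP and bald PP.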

C/C=C/C=C/C(=O)O
inactive: Potency [1] | Potency [2] | Potency [3] | Potency [4] | Potency [5] | Potency [6]

OCC1OC(c2ccc(Cl)c(Cc3ccc(OC4CCOC4)cc3)c2)C(O)C(O)C1O (stereo not given)
-20.7%: activity change, negative = inhibition [6]
inactive: Potency [1] | Potency [2] | Potency [3] | Potency [4] | Potency [5]

CCC(O)c1ccccc1 (stereo not given)
-0.957%: activity change, negative = inhibition [6]
inactive: Potency [1] | Potency [2] | Potency [3] | Potency [4] | Potency [5]

CCC(=O)O[C@]1(C(=O)COC(C)=O)CC[C@H]2[C@@H]3CCC4=CC(=O)CC[C@]4(C)[C@H]3[C@@H](O)C[C@@]21C
-0.634%: activity change, negative = inhibition [6]
inactive: Potency [1] | Potency [2] | Potency [3] | Potency [4] | Potency [5]

C[S+](CC[C@H](N)C(=O)O)C[C@H]1O[C@@H](n2cnc3c(N)ncnc32)[C@H](O)[C@H]1O (stereo not given in full)
inactive: Potency [1] | Potency [2] | Potency [3] | Potency [4] | Potency [5] | Potency [6]

CC(=O)OCC(=O)[C@@]1(O)[C@H](C)C[C@H]2[C@@H]3C[C@H](F)C4=CC(=O)C=C[C@]4(C)[C@H]3[C@@H](O)C[C@@]21C
inactive: Potency [1] | Potency [2] | Potency [3] | Potency [4] | Potency [5]
-11.4%: activity change, negative = inhibition [6]

NC(=S)NS(=O)(=O)c1ccc(N)cc1
inactive: Potency [1] | Potency [2] | Potency [3] | Potency [4] | Potency [5]
-18.4%: activity change, negative = inhibition [6]

CO/N=C(\C(=O)N[C@@H]1C(=O)N2C(C(=O)O)=C(CSc3cnns3)CS[C@H]12)c1csc(N)n1
inactive: Potency [1] | Potency [2] | Potency [3] | Potency [4] | Potency [5]
-7.92%: activity change, negative = inhibition [6]

CCC(Oc1ccccc1)C(=O)N[C@@H]1C(=O)N2[C@@H]1SC(C)(C)[C@@H]2C(=O)O (stereo not given in full)
-26.6% [at 114 µM]: activity change, negative = inhibition [6]
inactive: Potency [1] | Potency [2] | Potency [3] | Potency [4] | Potency [5]

NC(C(=O)NC1C(=O)N2C(C(=O)O)=C(CSc3cn[nH]n3)CSC12)c1ccc(O)cc1 (stereo not given)
inactive: Potency [1] | Potency [2] | Potency [3] | Potency [4] | Potency [5]
-22%: activity change, negative = inhibition [6]

O=P(O)(O)OC(Cn1cncn1)(Cn1cncn1)c1ccc(F)cc1F
-20.2%: activity change, negative = inhibition [6]
inactive: Potency [1] | Potency [2] | Potency [3] | Potency [4] | Potency [5]

COc1cccc(N2CCN(C3=Nc4c(F)cccc4[C@H](CC(=O)O)N3c3cc(C(F)(F)F)ccc3OC)CC2)c1
inactive: Potency [1] | Potency [2] | Potency [3] | Potency [4] | Potency [5] | Potency [6]

CCNC(=O)CCC/C=C\C[C@@H]1[C@@H](/C=C/[C@@H](O)CCc2ccccc2)[C@H](O)C[C@@H]1O
-19.7%: activity change, negative = inhibition [6]
inactive: Potency [1] | Potency [2] | Potency [3] | Potency [4] | Potency [5]

CC(=O)OCC(=O)[C@@]1(O)[C@H](C)C[C@H]2[C@@H]3C[C@H](F)C4=CC(=O)C=C[C@]4(C)[C@@]3(F)[C@@H](O)C[C@@]21C
inactive: Potency [1] | Potency [2] | Potency [3] | Potency [4] | Potency [5] | Potency [6]

NCCC[C@H](N)CC(=O)N[C@H]1CNC(=O)[C@H]([C@H]2C[C@H](O)N=C(N)N2)NC(=O)/C(=C/NC(N)=O)NC(=O)[C@H](CO)NC(=O)[C@H](CO)NC1=O (β3hOrn-[Dap]SS[ΔAla(Z-3-ureido)][X6]; lactam 1-C)
inactive: Potency [1] | Potency [2] | Potency [3] | Potency [4] | Potency [5] | Potency [6]

C[C@@H]1CC2C3C[C@H](F)C4=CC(=O)C=C[C@]4(C)[C@@]3(F)[C@@H](O)C[C@]2(C)[C@@]1(OC(=O)c1ccco1)C(=O)SCF (stereo not given in full)
3.79%: activity change, negative = inhibition [6]
inactive: Potency [1] | Potency [2] | Potency [3] | Potency [4] | Potency [5]

C=CCOc1ccc(CC(=O)O)cc1Cl
-9.87% [at 114 µM]: activity change, negative = inhibition [6]
inactive: Potency [1] | Potency [2] | Potency [3] | Potency [4] | Potency [5]

Cc1oc(=O)oc1COC(=O)N1CC[C@@H](N2CC/C(=C\C3=C(C(=O)O)N4C(=O)[C@@H](NC(=O)/C(=N/O)c5nsc(N)n5)[C@H]4SC3)C2=O)C1
inactive: Potency [1] | Potency [2] | Potency [3] | Potency [4] | Potency [5]
-27.9%: activity change, negative = inhibition [6]

Cc1onc(-c2c(F)cccc2Cl)c1C(=O)N[C@@H]1C(=O)N2[C@@H]1SC(C)(C)[C@H]2C(=O)O
inactive: Potency [1] | Potency [2] | Potency [3] | Potency [4] | Potency [5]
-29.1%: activity change, negative = inhibition [6]

C=CC[N+]1([C@H]2C[C@H]3[C@@H]4CC[C@H]5C[C@H](O)[C@@H](N6CCOCC6)C[C@]5(C)[C@H]4CC[C@]3(C)[C@H]2OC(C)=O)CCCC1
-19.7% and -28.9%: activity change, negative = inhibition [6]
inactive: Potency [1] | Potency [2] | Potency [3] | Potency [4] | Potency [5]
